# Experimental data: PubChem BioAssay (NCATS)
# Inconclusive results are not listed. A call without a number means that no potency is given here. Activity calls are given as the source filed them. Calls come from the whole dose curve; as a rule, active = well fitted inhibition curve with a large enough effect; inconclusive = small, poorly fitted or top-dose-only effect; inactive = flat fitted curve, though single readings scatter.
# Molecular target: Calcium and integrin-binding protein 1 (Homo sapiens) (UniProt Q99828)
# Sequence (Q99828 whole entry, looked up): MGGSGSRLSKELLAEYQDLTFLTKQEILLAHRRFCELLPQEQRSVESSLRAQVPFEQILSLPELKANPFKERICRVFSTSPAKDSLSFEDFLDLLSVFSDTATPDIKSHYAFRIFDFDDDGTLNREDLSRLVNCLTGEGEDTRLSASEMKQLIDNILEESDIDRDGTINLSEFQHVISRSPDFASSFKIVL
# Assay: Primary qHTS for Identification of Calcium Integrin Binding Protein 1 (CIB1) Competitor (AID 1508620); note: top concentration of the series differs between compounds
# Conditions: CIB1-GST / FITC-alphaIIb peptide fluorescence polarization; series mostly up to 114 µM
# Procedure, shortened: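 Fluorescence polarization competition: GST-tagged CIB1 (1 uM final) preincubated with compound 15 min at room temperature, then FITC-labelled alphaIIb peptide (100 nM final) added. After 15 min at room temperature, polarization read at Ex 480/Em 540.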
row,SMILES,Potency
1,Cc1cc(-c2ccccc2)nc2c(C(=O)Nc3ccc(Cl)c(Cl)c3)cnn12,inactive
2,Cc1cc2c(s1)c1cnn(Cc3ccc(-c4ccccc4)cc3)c(=O)c1n2C,inactive
3,Cc1cc(NS(=O)(=O)CCNC(=O)Cc2ccc(Cl)c(Cl)c2)no1,inactive
4,Cc1ccccc1CSc1nc2ncc(Br)cc2[nH]1,inactive
5,CC(=O)N1CCN(C(=O)COC(=O)c2ccc([S+](C)(=O)[O-])c([N+](=O)[O-])c2)CC1,inactive
6,CC(C)(C)OC(=O)N1CCN(c2ccc(NCc3ccc(-c4ccccc4F)o3)cc2)CC1,inactive
7,Cc1ccnc(NC(=S)N2CCN(c3ccc4ccccc4n3)CC2)c1,inactive
8,COc1cccc(CN2C(=O)c3ccccc3NC2c2ccc(OC)c(COc3ccc(NC(C)=O)cc3)c2)c1 (stereo unspecified),inactive
9,N#Cc1ccc(-c2ccc(CNc3ccc(N4CCN5CCCCC5C4)cc3)o2)cc1 (stereo unspecified),inactive
10,O=C(Nc1cncc(NC(=O)c2cccs2)c1)c1cccs1,inactive
11,COc1ccccc1C1=Nn2c(nnc2-c2ccccc2O)SC1,inactive
12,O=C(OCC#CCSc1nnc(-c2ccc3ccccc3c2)o1)c1cccc(F)c1,inactive
13,COc1ccc(C2=Nn3c(nnc3-c3ccccc3OC)SC2)cc1O[C@H]1CCOC1,inactive
14,Cc1ccc2nc3sc(C(=O)N4CCN(C5CCN(C)CC5)CC4)cc3cc2c1,inactive
15,c1cncc(CNc2ncnc3ccc(-c4ccc5c(c4)OCCO5)cc23)c1,inactive
16,Cc1ccc(S(=O)(=O)Nc2cccc3ccc[n+](C)c23)cc1,inactive
17,Cc1ccc(CNc2ccc(N3CCN(C(=O)OC(C)(C)C)CC3=O)cc2)cc1,inactive
18,CCC(CC)C(=O)NCCc1nc2ccccc2n1CCOc1ccc(C)cc1,inactive
19,O=C(/C=C/c1cccc(Cl)c1)Nc1cccc([S+](=O)([O-])Nc2ccccc2F)c1,inactive
20,Cc1ccc(NS(=O)(=O)c2ccc3ccccc3c2)cc1C,inactive
21,CSc1ccc(-c2cnc(N3CCC(C(N)=O)CC3)s2)cc1,inactive
22,FC(F)(F)c1ccccc1-c1nc(NCc2ccc(-c3cccnc3)cc2)c2sccc2n1,inactive
23,Cc1cc2c(s1)c1cnn(Cc3ccc(S(C)(=O)=O)cc3)c(=O)c1n2C,inactive

row,SMILES,Potency
1,COc1ccc(CN2C(=O)c3ccccc3NC2c2ccc(OC)c(COc3ccc(NC(C)=O)cc3)c2)cc1 (stereo unspecified),inactive
2,Cc1cc(C)nc(NC(=S)N2CCN(c3nnc(C(F)(F)F)s3)CC2)c1,inactive
3,Cc1ccc(N2CCC(CNc3nc(-c4ccccc4C(C)C)ncc3F)CC2)cn1,inactive
4,FC(F)(F)c1cc(-c2ccc(CNc3nc(C4CCCC4)nc4ccccc34)cc2)ccn1,inactive
5,Cc1ccc(CNc2ccc(N3CCN(C)CC3)cc2)cc1,inactive
6,Cc1cc(N[S+](=O)([O-])c2ccc(NC(=O)Cn3c(=O)oc4ccc(Cl)cc43)cc2)no1,inactive
7,Cc1cc(-c2nnc3n2CCCCC3)c(C)n1-c1ccc(C(F)(F)F)cc1,inactive
8,c1c[nH]c(CNc2ncnc3ccc(-c4ccoc4)cc23)n1,inactive
9,O=S(=O)(NC1CCCC(NS(=O)(=O)c2c(F)cccc2F)C1)c1ccc2c(c1)OCCO2 (stereo unspecified),inactive
10,COc1cccc(-c2nc(SC)nc3sc(C(=O)NC(C)(C)C)c(N)c23)c1,inactive
11,Cc1ccc(OCCn2c(CCNC(=O)c3ccccc3Br)nc3ccccc32)cc1,inactive
12,Oc1cc(NCc2ccccc2)cc2cccnc12,inactive
13,COc1ccc(C2=Nn3c(nnc3-c3ccccc3Cl)SC2)cc1OC1CCOC1 (stereo unspecified),inactive
14,COc1cccc(-c2nc3cc(NC(=O)c4ccc(C)c([N+](=O)[O-])c4)ccc3o2)c1,inactive
15,CN1C(=O)NC(c2ccccc2Cl)C2=C1CCCC2=O (stereo unspecified),inactive
16,O=C(Nc1ccc(Cl)c(Cl)c1)Nc1nc(-c2ccncc2)cs1,inactive
17,CN(C)[S+](=O)([O-])c1ccc(-c2cncc(NC(=O)c3cccs3)c2)cc1,inactive
18,CC(C)(C)NS(=O)(=O)c1cccc(-c2nnc(SCc3ccc(C(=O)O)cc3)n2-c2ccccc2)c1,inactive
19,Cc1ccc(-c2ccc(=O)n(CC(=O)NCc3ncc[nH]3)n2)cc1,inactive
20,Cc1cnc(-c2ccccc2C(C)C)nc1NCc1ccc(-c2cccc(S(N)(=O)=O)c2)cc1,inactive
21,O=C1CCc2cc(S(=O)(=O)Nc3ccc4c(c3)CCC4)ccc2N1,inactive
22,O=C1CCCC2=C1C(c1[nH]ncc1Cl)N=C(Nc1nc3cccc(Cl)c3o1)N2 (stereo unspecified),inactive
23,CC(=O)NC(c1cc(F)c2cccnc2c1O)C1CC1 (stereo unspecified),inactive

row,SMILES,Potency
1,C=Cc1nc(Nc2cc(F)cc(F)c2)nc(NC2CCCC2)n1,inactive
2,Oc1cccc2cc(CNc3ccccc3F)cnc12,inactive
3,O=C(Cn1nc(-c2ccc(OC(F)(F)F)cc2)ccc1=O)NCCc1ccccc1,inactive
4,Cc1cnc(-c2ccccc2C(C)C)nc1NCc1cccs1,inactive
5,Cc1cc2c(s1)c1cnn(Cc3ccc(Br)cc3F)c(=O)c1n2C,inactive
6,CS(=O)(=O)c1ccccc1-c1csc(N2CCC(C(N)=O)CC2)n1,inactive
7,Cc1cc(NC(=O)Nc2nnc(C3CCCCC3)s2)ccc1Cl,inactive
8,Cc1cc2c(s1)c1cnn(Cc3cc(F)c(F)cc3F)c(=O)c1n2C,inactive
9,FC(F)(F)c1cccc(-c2nc(NCc3ccc(-c4ccnc(C(F)(F)F)c4)cc3)c3ccccc3n2)c1,inactive
10,COc1ccc(C2Nc3ccccc3C(=O)N2Cc2ccco2)cc1COc1cccc(NC(C)=O)c1 (stereo unspecified),inactive
11,c1nc(NCc2ccoc2)c2cc(-c3ccc4c(c3)OCO4)ccc2n1,inactive
12,O=C(Nc1cccc(-c2nn3c(=O)cc(N4CCNCC4)nc3s2)c1)C1CCNCC1,inactive
13,Cc1cc(C)cc(Cn2ncc3c4sc(C)cc4n(C)c3c2=O)c1,inactive
14,Cc1cc2c(s1)c1cnn(Cc3ccccc3C)c(=O)c1n2C,inactive
15,CC(=O)N1CCN(c2ccc(NCc3ccc(-c4cccc(Cl)c4)o3)cc2)CC1,inactive
16,CCc1nn2c(=O)cc(N3C(C)CNCC3C)nc2s1 (stereo unspecified),inactive
17,Cc1cc2c(s1)c1cnn(Cc3c(F)c(F)c(C(F)(F)F)c(F)c3F)c(=O)c1n2C,inactive
18,Cc1cc(C)nc(NC(=S)N2CCN(c3ccc4nccn4c3)CC2)c1,inactive
19,O=C(NCc1ccccc1)n1cc(P(=S)(c2ccccc2)c2ccccc2)c2ccccc21,inactive
20,CCOc1ccc(C(=O)Oc2ccc(-c3nc4ccccc4[nH]3)cc2)cc1Cl,inactive
21,O=[S+]([O-])(Nc1cnc2ccccc2c1)c1ccc(NCc2ccc(Cl)cc2O)cc1,inactive
22,Cc1ccc(NS(=O)(=O)c2cc3c(cc2N2CCCCC2)NC(=O)CC3)cc1C,inactive
23,FC(F)(F)c1cccc(CSc2nc3ncc(Br)cc3[nH]2)c1,inactive

row,SMILES,Potency
1,Cc1ccc(NS(=O)(=O)c2cc3c(cc2N2CCC2)NC(=O)CC3)cc1C,inactive
2,C#CCOc1cc(C2=Nn3c(nnc3-c3ccc(OCC(C)=O)cc3)SC2)ccc1OC,inactive
3,Cc1cc(C)nc(NC(=S)N2CCN(c3cccc(C#N)c3)CC2)c1,inactive
4,COc1cccc(NC(=S)N2CCN(c3ncc(C(F)(F)F)cc3Cl)CC2)n1,inactive
5,CC(C)N1Cc2ccc(Nc3nn4c(=O)c5ccccc5nc4s3)cc2C1,inactive
6,CC(C)(C)OC(=O)N1CCN(c2ccc(NCc3ccc(-c4ccc(C#N)cc4)s3)cc2)CC1,inactive
7,COc1ccc(C2Cc3ccccc3C(=O)N2Cc2ccccc2)cc1COc1ccc(NC(C)=O)cc1 (stereo unspecified),inactive
8,O=C(Nc1cncc(-c2cccnc2)c1)c1cccs1,inactive
9,Cc1ccc(CC(=O)Nc2nc(-c3ccc4c(c3)CCN4C(=O)c3ccccc3C)c(C)s2)cc1C,inactive
10,Nc1ccc(S(=O)(=O)N2CCCN(S(=O)(=O)c3ccc4c(c3)OCCO4)CC2)cc1,inactive
11,Cc1cc(C)nc(NC(=S)N2CCN(c3cc(Cl)cc(Cl)n3)CC2)c1,inactive
12,O=C(Nc1ccc(F)c(C(F)(F)F)c1)Nc1nnc(-c2ccncc2)o1,inactive
13,CNc1oc(-c2cccc3c2OC(F)(F)O3)nc1C#N,inactive
14,O=[S+]([O-])(NCC#CCSc1nnc(-c2cccc3ccccc23)o1)c1ccc(F)cc1,inactive
15,NC(=O)C1CCN(c2nc(-c3ccc(-c4ccccc4)cc3)cs2)CC1,inactive
16,Cc1ccc(CSc2nnc(-c3cccc4ccccc34)o2)cc1,inactive
17,O=C(Nc1cccc(-c2nn3c(=O)cc(N4CCNCC4)nc3s2)c1)c1ccncc1,inactive
18,Nc1ccc(S(=O)(=O)Nc2cccc3cccnc23)cc1,inactive
19,CCOC(=O)c1cccc(-n2cnc(/C=C3\NC(=O)N(CC(=O)OC(C)(C)C)C3=O)c2)c1,inactive
20,Cc1ccc(NS(=O)(=O)c2ccc3c(c2)C(Cl)(Cl)C(=O)N3)cc1C,inactive
21,CC(C)(C)N[S+](=O)([O-])c1cccc(-c2nnc(SCc3ccc(C(=O)O)cc3)n2-c2ccc(F)cc2)c1,inactive
22,COc1cccc(NS(=O)(=O)c2ccc(NCc3cccc(OC)c3O)cc2)c1,inactive
